The values below come from PubChem BioAssay (Tox21).

The structures appear in SMILES notation. Results filed as inconclusive are left out. A call without a number means that no potency is given here. Unmarked numbers belong to inactive results. Active and inactive are the calls of the source. Calls come from the whole dose curve.
Potency is the fitted concentration of half-maximal effect.

The target in this experiment is 5-hydroxytryptamine receptor 2A (Homo sapiens) (UniProt P28223). Description: 5-hydroxytryptamine receptor 2A (HTR2A) small molecule antagonists, cell-based qHTS assay (AID 1963586). Note: nearly all actives have a fitted effect of over 45% in size. The note with it: HTR2A-CHO cells, DOI-induced calcium flux, fluorescence; series mostly up to 61.5 µM. The source says: National Center for Advancing Translational Sciences [NCATS]
Chain of 5-hydroxytryptamine receptor 2A (Homo sapiens) (P28223 whole entry, looked up): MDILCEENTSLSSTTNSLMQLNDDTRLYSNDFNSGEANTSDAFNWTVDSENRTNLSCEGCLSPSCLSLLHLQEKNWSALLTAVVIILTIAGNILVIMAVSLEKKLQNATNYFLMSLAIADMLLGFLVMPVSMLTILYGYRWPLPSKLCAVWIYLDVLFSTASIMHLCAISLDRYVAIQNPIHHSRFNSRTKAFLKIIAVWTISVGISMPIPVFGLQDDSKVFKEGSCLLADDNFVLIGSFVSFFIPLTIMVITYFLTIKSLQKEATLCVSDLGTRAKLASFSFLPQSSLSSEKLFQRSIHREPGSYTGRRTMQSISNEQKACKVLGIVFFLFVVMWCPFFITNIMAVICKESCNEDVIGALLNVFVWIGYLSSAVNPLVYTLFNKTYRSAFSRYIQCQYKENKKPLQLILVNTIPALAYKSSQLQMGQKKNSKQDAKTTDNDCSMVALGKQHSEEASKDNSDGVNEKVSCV
Division of Preclinical Innovation [DPI]
U.S. Environmental Protection Agency [EPA]
National Institutes of Environmental Health Sciences [NIEHS]
National Toxicology Program [NTP]
U.S. Food and Drug Administration [FDA]
The HTR2A receptor is a subtype of the 5-HT2 receptor that belongs to the serotonin receptor family and is a G protein-coupled receptor (GPCR). The HTR2A-CHO cell line stably expressing human 5-hydroxytryptamine receptor 2A (HTR2A) can be used for screening antagonists of interactions between 5-HT2 and its ligands. The HTR2A-CHO calcium flux assay is a homogeneous fluorescence-based assay for detecting the intracellular calcium level using FDSS kinetic plate reader system.
Tox21 Assay Protocol Summary:
HTR2A-CHO cells were dispensed at 2000 cells/3uL/well in 1536-well black-clear bottom plates using a Multidrop Dispenser. After the assay plates were incubated at a 37 C/5% CO2 incubator for 18 h, 3 uL of Dye Loading Buffer was transferred to the assay plate by a Flying Reagent Dispenser. The assay plates were incubated at 37 C for 1h. For antagonist mode, 23 nL of compounds dissolved in DMSO, positive controls or DMSO only was transferred to the assay plate by a pin tool. After 5 min incubation at room temperature, 1.5 uL of 4-Iodo-2,5-dimethoxy-alpha-methylbenzeneethanamine hydrochloride (DOI) at 4nM was added to each well. The fluorescence intensity in the plates was measured using FDSS 7000EX kinetic plate reader for 3 min at 1 sec intervals.
Turning to `OCC(CO)(CO)COCC(CO)(CO)CO`, the Potency result is “inactive”. With `C=CCNc1nc(NCC=C)nc(N2CCN(C(c3ccc(F)cc3)c3ccc(F)cc3)CC2)n1`, the Potency is 5.16 µM (active). On to `COc1ccc(C(=O)c2ccc(OC)cc2O)c(O)c1`, for which the Potency result was “inactive”. The same measure, in the same setting: the same measure for `Cc1cc(CC(=O)O)c(C)n1-c1ccc(Cl)cc1`: “inactive”. Still for that read-out and setting: to `CN=C(NC#N)NCCSCc1csc(N=C(N)N)n1` belongs “inactive”. On the same count and under the same terms, to `CCCOC(=O)c1ccc(N)cc1` belongs “inactive”; to `Cc1cc(-n2nc3ccc(Cl)cc3n2)c(O)c(C(C)(C)C)c1`, “inactive”. Regarding `Cc1[nH]c(=O)c(C#N)cc1-c1ccc2nccn2c1`, the Potency result was “inactive”. For `COc1cc2c(cc1OC)C(C(C(=O)N(CCc1ccc(OC)c(OC)c1OC)CCc1ccc(OC)c(OC)c1OC)c1ccccc1)=NCC2` (stereo not given), the Potency entry was “inactive”. The same measure, in the same setting: the same measure for `CCCn1cnc2c1c(=O)n(CCCCC(C)=O)c(=O)n2C`: “inactive”. On the same count and under the same terms, to `Nc1cc(S(=O)(=O)O)ccc1O` belongs “inactive”. For `Cc1cc(S(=O)(=O)O)ccc1N=Nc1c(O)ccc2ccccc12`, the Potency entry was “inactive”. Still for that read-out and setting: the same measure for `O=C(CCCl)NCCc1ccccc1`: “inactive”. Same read-out and setting: to `CCN1CCCC1CN` (stereo not given) belongs “inactive”; to `C[Si]1(C)O[Si](C)(C)O[Si](C)(C)O1`, “inactive”; to `NC(=O)c1ncn([C@@H]2O[C@H](CO)[C@@H](O)[C@H]2O)c1N`, “inactive”. Still for that read-out and setting: the same measure for `CCCCCCCCCCCC[N+](C)(C)CCCCCCCCCCCC`: “inactive”. Turning to `CCC(C)CCCC(C)(C)O` (stereo not given), the Potency result was “inactive”. Same read-out and setting: the same measure for `O=C1C=CCCC1`: “inactive”; for `CC(C)(C)NCC(O)COc1cccc2c1CCC(=O)N2` (stereo not given): “inactive”. Still for that read-out and setting: the same measure for `O=C1CCCCO1`: “inactive”. The same measure, in the same setting: to `C=C[Si](C)(C)O[Si](C)(C)C=C` belongs “inactive”.

Consider `CCCC(c1cc(C(C)(C)C)c(O)cc1C)c1cc(C(C)(C)C)c(O)cc1C`, for which the Potency result is “inactive”. With `O=C(O)c1cc(O)c2c(c1)C(=O)c1cccc(O)c1C2=O`, the Potency result was “inactive”. On to `CCc1cccc(CC)c1`, for which the Potency result was “inactive”. Same read-out and setting: the same measure for `CC1(C)OC(=O)Nc2ccc(Br)cc21`: “inactive”; for `Cc1ccc(/C=N/n2c(-c3ccccc3)csc2=S)cc1`: “inactive”; for `O=Cc1ccc(F)c(Br)c1`: “inactive”.

As to `O=S1(=O)c2cccc3cccc(c23)N1CCCN1CCN(c2ccc(F)cc2)CC1`, the Potency entry was “inactive”. Still for that read-out and setting: the same measure for `O=C(OCC(O)CO)c1ccccc1Nc1ccnc2c(C(F)(F)F)cccc12` (stereo not given): “inactive”; for `C/C=C(\C)C(=O)OCCC(C)CCC=C(C)C` (stereo not given): “inactive”. Same read-out and setting: the same measure for `ON=C1CCCC1`: “inactive”; for `Cc1nc(-c2ccc(OCC(C)C)c(C#N)c2)sc1C(=O)O`: “inactive”; for `O=C(NS(=O)(=O)/C=C/c1ccccc1)c1ccc(F)cc1Cl`: “inactive”. On the same count and under the same terms, the same measure for `O=C1c2ccccc2C(=O)C1c1nc2ccccc2c(Br)c1O`: “inactive”; for `C=C(C)C(=O)OCCCCCCCCCCOC(=O)C(=C)C`: “inactive”.

On to `CCCCCCCCCCCCCCCCCO`, for which the activity, negative = inhibition is -18.1% [at 12.7 µM]. Regarding `CCCCOCCOC(=O)c1cccnc1`, the Potency entry is “inactive”.

In the case of `N#CSCC(=O)O`, the Potency entry is “inactive”. Same read-out and setting: the same measure for `CC(C)C(=O)OCC(C)(C)C(O)C(C)C` (stereo not given): “inactive”.
